The values that follow come from PubChem BioAssay AID1894 (NMMLSC, 2009).

Among all 5,900 compounds or so, about 100 (1.7%) were called active. The sample as a whole holds a higher share of actives than the screen did. A number with no mark means an inactive call.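 The calls were made as follows: active = binding response below 72% of control, or above a set upper limit, though filed actives all read lower; inactive = the rest.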

The target in the assay is Mitogen-activated protein kinase kinase kinase 3 (Homo sapiens) (UniProt Q99759). Put plainly: MEKK3 wild-type PB1 binding to MEK5, inhibitors, confirmation, biochemical, bead multiplex flow cytometry, single concentration, wildtype (AID 1894).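 Also: 100% = DMSO only wells and 0% = binding blocked by excess unlabeled MEK5.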 Conditions: Alexa488-MEK5 binding to MEKK3, at 10 µM, stronger effect = lower value.
Chain of Mitogen-activated protein kinase kinase kinase 3 (Homo sapiens) (Q99759 whole entry, looked up): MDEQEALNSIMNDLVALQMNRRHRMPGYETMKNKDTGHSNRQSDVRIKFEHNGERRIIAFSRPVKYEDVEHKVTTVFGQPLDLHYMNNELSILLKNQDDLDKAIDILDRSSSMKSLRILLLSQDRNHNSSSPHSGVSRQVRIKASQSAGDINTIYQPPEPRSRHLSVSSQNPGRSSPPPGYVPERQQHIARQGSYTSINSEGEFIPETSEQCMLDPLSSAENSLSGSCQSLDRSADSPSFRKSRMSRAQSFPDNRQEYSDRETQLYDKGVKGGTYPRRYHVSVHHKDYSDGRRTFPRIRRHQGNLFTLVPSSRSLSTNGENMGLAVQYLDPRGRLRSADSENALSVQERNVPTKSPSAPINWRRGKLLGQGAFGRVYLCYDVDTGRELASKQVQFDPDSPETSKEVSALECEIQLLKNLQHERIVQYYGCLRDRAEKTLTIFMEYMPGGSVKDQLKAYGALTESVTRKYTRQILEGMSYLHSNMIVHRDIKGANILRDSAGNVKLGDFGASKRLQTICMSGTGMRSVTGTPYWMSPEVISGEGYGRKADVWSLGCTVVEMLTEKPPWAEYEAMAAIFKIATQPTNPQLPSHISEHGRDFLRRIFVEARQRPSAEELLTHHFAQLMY
As for `COc1ccc(CC(=O)N2N=C(C)CC2(O)C(F)(F)F)cc1` (stereo not drawn), the binding response (% of control) was 98%.
For the molecule `C#CCOCCOCCOCCNc1nc(N2CCN(C(=O)C([C@@H](C)CC)n3cc(C(N)COC(=O)C(F)(F)F)nn3)CC2)nc(N2CCN(C(=O)[C@H](CCCCN)n3cc(C(N)CC(C)C)nn3)CC2)n1` (stereo partly drawn), the binding response (% of control) is 106%.
In the case of `N/C(=N\OS(=O)(=O)c1cccc([N+](=O)[O-])c1)c1ccncc1` it was 104%.
In the case of `Cc1cc(C)c(NC(=O)C[N+](C)(C)CC(O)COc2cccc3ccccc23)c(C)c1` (stereo not drawn) it was 108%; in that of `Cn1c(SCc2nc3ccccc3s2)nnc1-c1ccc2c(c1)OCO2`, 98%.
As for `CN(C)c1ccc(/C=C2\NC(=S)N(Cc3ccccc3)C2=O)cc1`, the figure is 99%; as for `O=C(NCCC1=CCCCC1)c1ccc(Cl)c([N+](=O)[O-])c1`, 106%; as for `O=C(NCCN1CCOCC1)[C@H](Cc1ccccc1)N1C(=O)c2ccccc2C1=O`, 100%.
`O=C(NNc1c2ccccc2nc2ccccc12)c1cc2ccccc2cc1O`: the binding response (% of control) was 51% (active).
As for `O=C(O)C1CCN(c2ccc([N+](=O)[O-])cc2[N+](=O)[O-])CC1`, the binding response (% of control) is 102%.
In the case of `O=C(O)c1cccnc1NC1CCCC1` it was 108%; in that of `CCC(=C/c1sc2ccc3ccccc3c2[n+]1C)/C=C1\Sc2ccc3ccccc3c2N1C`, 29% (active).
As for `O=C(Nc1ccc(Cl)cn1)c1cnn2cccnc12`, the figure is 105%; as for `CN(c1ccccc1)c1ccc(/C=c2\s/c(=C(/C#N)C(=O)C(C)(C)C)n(Cc3ccco3)c2=O)cc1`, 69% (active); as for `c1ccc2c(c1)C(=NC1CCCCC1)NC2=NC1CCCCC1`, 104%.
On to `C=CCN(CC=C)S(=O)(=O)c1ccc(C(=O)Nc2sc3c(c2C(N)=O)CCCCC3)cc1`, for which the binding response (% of control) is 100%.
In the case of `COc1ccc(S(=O)(=O)N2CN(CCc3ccc(OC)c(OC)c3)c3nc4ccccc4nc32)cc1` it was 97%; in that of `COc1cccc(/C(C)=N/Nc2ncc(Cl)cc2Cl)c1`, 108%.
As for `O=C(CC1SCCNC1=O)Nc1ccc(Cl)c(Cl)c1` (stereo not drawn), the figure is 106%; as for `Fc1ccc(-c2ccc(CNCc3ccccn3)o2)cc1Cl`, 103%.
As for `O=C(OCC1O[C@@H](OC(=O)c2cc(O)c(O)c(O)c2)[C@@H](OC(=O)c2cc(O)c(O)c(O)c2)[C@@H](OC(=O)c2cc(O)c(O)c(O)c2)[C@@H]1OC(=O)c1cc(O)c(O)c(O)c1)c1cc(O)c(O)c(O)c1` (stereo partly drawn), the figure is 1% (active); as for `Cn1c(C(=O)NCCCN2CCCCC2)cc2sccc21`, 109%; as for `CN1CCN(/N=C/c2ccc(C#N)cc2)CC1`, 86%.
As for `C=C(C)C1CC=C(C)/C(=N\NC(=O)CNc2ccccc2OC)C1` (stereo not drawn), the binding response (% of control) is 109%.
As for `O=C(NCC1CCCCC1)c1cc(S(=O)(=O)N2CCCCC2)ccc1N1CCOCC1`, the figure is 91%; as for `COc1ccc(CCn2c(NN=C3CCCC3)nc3c2c(=O)[nH]c(=O)n3C)cc1`, 106%.
In the case of `Cc1ccc(N(CCC(=O)O)S(=O)(=O)c2cccc(C(F)(F)F)c2)cc1` it was 102%.
As for `Cc1onc(-c2ccccc2Cl)c1C(=O)OCC(=O)c1ccccc1`, the figure is 100%; as for `Cn1ccc(=Nc2ccc(NC(=O)c3ccc(N=c4ccn(C)c5ccc([N+](=O)[O-])cc45)cc3)cc2)cc1`, 105%; as for `COc1cccc(OC)c1C(=O)Nc1ccc(Cc2ccncc2)cc1`, 101%.
As for `Cc1cnc(NC(=O)Cn2cnc3c2c(=O)n(C)c(=O)n3C)s1`, the binding response (% of control) is 97%.
In the case of `O=C(CCCO)N/N=C/c1cc(Br)ccc1O` it was 102%.
As for `COc1ccccc1OCCNCC(O)COc1cccc2[nH]c3ccccc3c12` (stereo not drawn), the figure is 100%; as for `CCOc1ccc(NC(=O)Nc2cc(C)ccc2OC)cc1`, 100%.
In the case of `COc1cc(NC(=S)NCc2ccco2)c(OC)cc1Cl` it was 104%.
For `CCOC(=O)c1sc2nc(C)nc(SCC(N)=O)c2c1C`, the binding response (% of control) was 109%.
Take `C=CCn1c(P(C)(=O)O)nc2ccccc21`: the binding response (% of control) is 97%.
In the case of `CC(C)C(=O)N1c2ccccc2NC2=C(C(=O)CCC2)C1c1ccc(N(C)C)cc1` (stereo not drawn) it was 106%.
As for `COc1cc2c(cc1OC)CN(C(=O)c1ccc(S(=O)(=O)N3CCCCCC3)cc1)CC2`, the figure is 100%; as for `Cc1c(S(=O)(=O)NCc2ccccc2)c(=O)n(C)c(=O)n1C`, 101%; as for `O=C(c1ccco1)N1CCN(c2cccc(Cl)c2)CC1`, 100%.
As for `O=C(O)/C(=C/c1cccnc1)NC(=O)c1ccccc1`, the figure is 104%; as for `O=C(/C=C/Nc1ccccc1)c1cnc(-c2ccccc2)s1`, 106%.
Regarding `O=C1NCC(=O)N(Cc2ccccc2)/C1=C/c1ccccc1`, the binding response (% of control) was 91%.
For `O=C(CN1CCN(C(=O)c2ccco2)CC1)Nc1ccc(Cl)c(C(F)(F)F)c1`, the binding response (% of control) was 104%.
As for `CCOc1ccc(S(=O)(=O)N(CC(=O)O)c2ccccc2)cc1`, the figure is 106%; as for `COc1ccccc1N1CCN(CCCCOc2ccc(F)cc2)CC1`, 103%; as for `CCOC(=O)c1cc2c(nc1NC(=S)Nc1ccccc1)CC(C)(CC)OC2` (stereo not drawn), 102%.
For `CC(C)(C)c1nnc(NC(=O)C2c3ccccc3Oc3ccccc32)s1`, the binding response (% of control) was 100%.
Regarding `CCCN(CCC)c1nc2c(C)cccn2c(=O)c1/C=C1/SC(=S)N(Cc2ccco2)C1=O`, the binding response (% of control) is 86%.
In the case of `Cc1ccc(NC(=S)N(CCCN2CCCC2)Cc2cccn2Cc2ccc(Cl)cc2)cc1` it was 104%; in that of `CCC(C)OC(=O)C(C)Oc1ccc(-c2ccccc2)cc1` (stereo not drawn), 108%.
On to `COc1ccc(SC[C@H](Cc2ccccc2)N2CCN(CCc3ccccc3)CCC2=O)cc1`, for which the binding response (% of control) was 107%.
As for `Cc1ccccc1-c1ccc(Nc2ccc(C(=O)N3CCOCC3)cc2)nn1`, the figure is 102%; as for `Cc1ccc(S(=O)(=O)/N=S(\C)C(C)C)cc1` (stereo not drawn), 101%; as for `CCc1nnc(NC(=O)c2sc3nc(C)cc(COC)c3c2N)s1`, 105%.
As for `CC1(C)OC(=O)N2CCc3ccccc3C21C` (stereo not drawn), the figure is 104%; as for `CCCCOC(=O)c1ccc(N2C(=O)CC(N3CCN(C/C=C/c4ccccc4)CC3)C2=O)cc1` (stereo not drawn), 104%; as for `Cc1ccc(C(=O)N/C(=C/c2ccco2)C(=O)NCCc2c[nH]c3ccccc23)cc1C`, 105%.
Regarding `CC(C)CC(=O)N1CCN(Cc2ccccc2Br)CC1`, the binding response (% of control) was 107%.
As for `O=C(Nc1ccn(Cc2ccccc2)n1)c1cccc(F)c1`, the figure is 100%.
In the case of `O=C(CSc1ccc(-c2ccc(F)cc2)nn1)Nc1ccc2c(c1)OCCO2` it was 104%; in that of `Cc1cccc(/C=N/NC(=O)CNc2cccc3ccccc23)n1`, 110%; in that of `Cn1c(=NC(=O)CSCC(=O)N2CCCCC2)sc2ccccc21`, 104%.
Consider `C=CCn1c(=S)sc2c(=O)[nH]c(C)nc21`, for which the binding response (% of control) was 107%.
As for `Cc1cccc(-c2ncc(CN3CCC(CO)(CCCc4ccccc4)CC3)cn2)c1`, the figure is 107%.
In the case of `O=C(Cc1cccs1)N/N=C/c1ccc(OCc2ccccc2)cc1` it was 104%.
In the case of `COc1ccccc1CC(=O)Nc1ccc([N+](=O)[O-])cc1OC` it was 98%; in that of `O=C(NCCCN1CCN(c2ccc(F)cc2)CC1)Nc1ccc([N+](=O)[O-])cc1`, 107%; in that of `O=C(NC1CCN(Cc2ccccc2)CC1)c1ccc(Oc2cc(Cl)cc(Cl)c2)o1`, 97%.
Regarding `CNC(C)C#Cc1ccc2sc3cc(OC)c(OC)cc3c(=O)c2c1` (stereo not drawn), the binding response (% of control) is 104%.
As to `Cc1cccn2c(=O)c(/C=C3\SC(=S)N(CC(C)C)C3=O)c(NCCCOC(C)C)nc12`, the binding response (% of control) was 86%.
As for `CCCc1nnc(SCC(=O)N2C(C)CCCC2C)n1CC` (stereo not drawn), the figure is 111%; as for `O=C1C=CC(=O)N1c1ccc(N2CCCCC2)cc1`, 100%.
As for `Cc1noc(C)c1S(=O)(=O)N(C)Cc1ccccc1`, the figure is 103%.
As for `CCOc1nnc(C)c2c(C)n(-c3cccc(Cl)c3)nc12`, the binding response (% of control) was 91%.
As to `COc1ccc(C(=O)C[n+]2ccc(C)cc2)cc1`, the binding response (% of control) is 103%.
Regarding `O=C1Nc2ccc(Br)cc2/C1=N/N=C/C1=C(N2CCOCC2)C(=C\c2ccccc2)/CC1`, the binding response (% of control) was 54% (active).
As for `COc1cccc(Nc2ncccc2C(=O)O)c1`, the figure is 101%; as for `CCOC(=O)c1c(-c2ccccc2)csc1NC(=S)NC(=O)c1ccccc1`, 102%.
As for `Cc1nc2cc(S(=O)(=O)C(F)(F)F)ccc2s1`, the figure is 101%.
As for `CNC(=O)/C(=C\C=C\c1ccccc1)NC(=O)c1ccc([N+](=O)[O-])cc1`, the figure is 107%; as for `CCO[C@H]1OC(C(=O)N2CCOCC2)=C[C@@H](c2ccc3c(c2)OCO3)[C@@H]1CCCO`, 104%; as for `CCOC(=O)Cc1csc(NC(=O)CSc2nc(C)cc(=O)[nH]2)n1`, 99%.
On to `C=CCN1C=C2C(=O)C(C)(OC(=O)CCc3ccccc3)C(=O)C=C2C=C1c1ccc(C#N)cc1` (stereo not drawn), for which the binding response (% of control) is 103%.
As for `O=C(Nc1ccc2ccccc2c1)Nc1ccc2snnc2c1`, the figure is 105%; as for `COC(=O)c1cc(NC(=O)c2cc(C(C)(C)C)nn2Cc2cccc(C)c2)ccc1N1CCOCC1`, 99%.
Turning to `N=c1c2c(-c3ccccc3)c(-c3ccccc3)n(Cc3ccccc3)c2ncn1CCCO`, the binding response (% of control) is 110%.
